# USP30 block – inhibitors of human USP30 deubiquitinase; purified USP30, Ub-rhodamine cleavage fluorescence; hit rate 5.3% among 47,000; inhibition, % at 25 µM
# USP17 block – human USP17-like deubiquitinase inhibition; A8MUK1; purified USP17, Ub-rhodamine cleavage fluorescence, 3 h; hit rate 6.5% among 47,000; inhibition, % at 50 µM
# UCHL1 inh – blocks human UCHL1 ubiquitin-rhodamine cleavage; hit rate 0.2% among 47,000; inhibition, % at 20 µM; AID 1645859; P09936; purified UCHL1, Ub-rhodamine cleavage fluorescence
# USP10 block – blocks human USP10 ubiquitin-rhodamine cleavage | Q14694 | purified USP10, Ub-rhodamine fluorescence, 60 min | inhibition, % at 20 µM | hit rate 1.1% among 47,000 | AID 1645856
# Target sequence (Q14694 whole entry, looked up): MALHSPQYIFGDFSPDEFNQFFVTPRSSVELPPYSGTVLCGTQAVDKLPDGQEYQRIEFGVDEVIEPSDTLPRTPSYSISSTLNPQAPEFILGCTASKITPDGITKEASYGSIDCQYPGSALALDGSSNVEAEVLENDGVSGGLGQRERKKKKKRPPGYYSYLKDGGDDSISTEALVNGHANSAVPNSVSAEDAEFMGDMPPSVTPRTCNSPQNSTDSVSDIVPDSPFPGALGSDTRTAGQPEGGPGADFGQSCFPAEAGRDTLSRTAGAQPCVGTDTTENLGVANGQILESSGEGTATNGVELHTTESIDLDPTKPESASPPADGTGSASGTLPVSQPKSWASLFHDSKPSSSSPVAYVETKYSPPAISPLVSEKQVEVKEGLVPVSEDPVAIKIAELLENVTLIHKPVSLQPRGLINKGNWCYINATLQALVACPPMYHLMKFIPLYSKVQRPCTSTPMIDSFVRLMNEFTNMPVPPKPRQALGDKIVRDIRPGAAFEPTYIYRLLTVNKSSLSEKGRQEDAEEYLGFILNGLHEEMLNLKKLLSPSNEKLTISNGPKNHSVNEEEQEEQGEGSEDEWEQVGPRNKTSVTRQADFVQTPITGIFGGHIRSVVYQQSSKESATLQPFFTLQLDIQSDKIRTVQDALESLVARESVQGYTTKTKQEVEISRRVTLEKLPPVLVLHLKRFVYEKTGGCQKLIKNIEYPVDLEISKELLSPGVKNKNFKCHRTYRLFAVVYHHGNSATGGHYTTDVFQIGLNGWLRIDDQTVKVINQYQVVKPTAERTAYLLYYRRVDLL
# USP8 inh – blocks human USP8 ubiquitin-rhodamine cleavage; purified USP8, Ub-rhodamine cleavage fluorescence, 30 min; inhibition, % at 20 µM; hit rate 4.2% among 47,000
# USP7 inh – blocks human USP7 ubiquitin-rhodamine cleavage; Q93009; purified USP7, Ub-rhodamine cleavage fluorescence; inhibition, % at 20 µM; hit rate 0.3% among 47,000; AID 1645854
# * hit, by the source's call; i = inactive; · = not tested or not shown. Sampled rows, rich in hits. Any-hit rate of the full collection: about 12%. Rule as the data show it: active = inhibition above about 30%; inactive = the rest.
SMILES,USP30 block,USP17 block,UCHL1 inh,USP10 block,USP8 inh,USP7 inh
CCN[C@H]1C[C@@H](c2ccccc2)OC2(CCN(Cc3cn(C)nc3C)CC2)C1,14,31*,1,-1,-13,4
O=C(Nc1ccccc1)N1CCC2(CN(Cc3ccccc3F)C2)C1,-3,-15,-1,2,-44,2
COc1ccc(NC(C)=O)cc1S(=O)(=O)N(CC(=O)Nc1ccc(C)cc1)CC(=O)Nc1ccc(C)cc1,19,34*,2,-4,1,5
COc1ccc(C(=O)CSc2nc(-c3ccco3)nc3c2c(=O)n(C)c(=O)n3C)cc1,-12,-4,0,-1,2,3
Cc1cc2cc3c(cc2n2c(=O)n(CCN4CCCC4)nc12)OCO3,42*,47*,1,1,8,3
COc1cc(C2NC(=O)NC(C)=C2C(=O)OC2CCCC2)cc(OC)c1OC (centres undefined),6,-1,-1,2,7,0
Cc1cccc(NC(=O)N2CCC(c3nc4c(nnn4Cc4ccccc4)c(=O)[nH]3)CC2)c1,22,10,2,6,0,-6
O=C(COc1ccc(Cl)cc1)Nc1ccc(S(=O)(=O)Nc2ccccc2)cc1,38*,41*,3,26,9,4
CCCN1CCN(C(=O)c2nn(-c3ccccc3)c3c(=O)n(C)cnc23)CC1,-62,-17,-5,-8,-14,-7
COC(=O)c1sc2ccccc2c1NC(=O)c1ccc(Br)s1,19,70*,0,9,0,4
O=C(c1ccc2[nH]ccc2c1)N1CCC2(CC1)COCCN2CC1CC1,-26,-2,0,-2,0,5
COc1ccc(NC(=O)c2cccnc2Nc2ccc(F)cc2)cc1,-10,7,8,5,0,7
CSCCC(NC(=O)c1ccccc1)c1nc2ccccc2n1CC(=O)Nc1ccccc1 (centres undefined),11,-36,2,41*,46*,11
Cc1cc(=O)sc2c1c(C)nn2-c1ccccc1,14,31*,0,2,3,-125
CCCN1C(=O)Cc2c(C)nc(-c3cccc(F)c3)nc21,-208,-14,0,-5,75*,-22
O=C(NCc1ccc(-c2nc3cnccc3o2)cc1)c1ccccc1Br,25,68*,2,-5,15,4
CCN1C(=O)c2c(C(=O)N3CCOCC3)ncn2CC1(C)C(=O)NCc1ccc(F)cc1 (centres undefined),28,-3,-1,1,-16,5
CC(C)c1ccc(NC(=O)COC(=O)c2ccc(NS(=O)(=O)c3ccc4c(c3)OCCO4)cc2)cc1,24,·,4,51*,-8,17
Cc1nnc(Sc2cc(C(=O)NCCN3CCCC3)c3ccccc3n2)s1,-12,52*,-1,-6,1,0
Cc1ccccc1NC(=O)Cn1cccc(S(=O)(=O)N2CCCCCC2)c1=O,-25,-4,-6,-3,0,-87
CCCn1c(=O)n(CC(=O)c2ccccc2F)c2c(C(N)=O)nc(-c3ccco3)nc21,-96,62*,2,-3,59*,7
CCOC(=O)c1sc2nc(C)nc(NCCCN3CCOCC3)c2c1C,-13,-8,0,-5,-8,0
O=C1COc2ccc(NC(=O)N3CCN(C(c4ccccc4)c4ccccc4)CC3)cc2N1,-14,3,7,6,14,-1
CC(NC(=O)COC(=O)Cc1cccc(C(F)(F)F)c1)c1ccccc1 (centres undefined),-7,5,2,0,2,-13
Cc1ccc(C(=O)N2C[C@@H]3OCC(=O)N(c4ccccc4)[C@H]3C2)cn1,11,5,1,1,4,2
SMILES,USP30 block,USP17 block,UCHL1 inh,USP10 block,USP8 inh,USP7 inh
COc1ccc(-c2ocnc2C(=O)Nc2ccccc2F)cc1OC,81*,76*,6,0,26,5
O=c1c2nc(-c3ccc(F)cc3)cn2ccn1-c1ccc2c(c1)CCC2,-64,-7,-1,-4,3,-2
COC(=O)c1ccc(CNC(=O)c2ccc3c(c2)OCCO3)cc1,·,14,-3,-2,3,0
Cc1ccc(N2CC(c3nc(-c4ccc5oc(C)nc5c4)no3)CC2=O)cc1 (centres undefined),0,3,5,-1,-4,-4
O=C(Nc1ccc2c(c1)OCO2)c1cncc(NS(=O)(=O)c2ccc3c(c2)OCCO3)c1,-282,-41,-6,-8,45*,-13
COc1ccc(C)cc1NC(=O)CCn1cnc2ccccc2c1=O,0,-6,3,2,7,4
FC(F)(F)c1ccc(Nc2nnnc3ccccc23)cc1,-34,-8,29,47*,64*,60*
OC(c1ccccn1)c1c[nH]c2ccccc12 (centres undefined),-26,-10,-3,-2,0,-7
Cc1nn(-c2ccccc2)c2c1c(C)c(CCC(=O)NCc1ccc(F)cc1)c(=O)n2C,21,37*,-2,2,-4,1
CC(C)c1cc(NCc2ccccc2)n2nc(-c3cccnc3)nc2n1,55*,27,-1,2,14,-3
COCCN(C1CCN(Cc2ccccc2S(C)(=O)=O)CC1)S(=O)(=O)c1cccc2cccnc12,-44,-36,-1,-5,-2,-2
Cc1cc(=O)n(CC(=O)N2CCCc3ccccc32)c(N2CCCCC2)n1,-15,-8,-2,1,-1,-9
O=C(NCc1cccc(C(F)(F)F)c1)c1ccc(-n2cccn2)nc1,32*,7,6,6,-10,9
CN(Cc1ccccc1)S(=O)(=O)c1ccc(C(=O)Nc2ccccc2)cc1,23,5,3,6,4,1
O=C(O)c1c(CNC2CCCCCC2)c2ccccc2n1Cc1ccc(F)cc1,-39,·,45*,-8,-17,-177
CCN1CCN(c2nnc(-c3nc(C4CC4)no3)c3ccccc23)CC1,-20,-9,1,0,-4,-5
Cc1oc(-c2[nH]ncc2C(=O)N(C)C)cc1S(=O)(=O)Nc1ccccc1,30*,13,1,2,1,5
Cc1ccccc1NC(=O)Cn1cnc(NC(=O)c2ccccc2)n1,2,-4,-13,-7,-28,·
